Assay in all cases: NCI-60 one-dose screen, 48 h (100 = growth as untreated, 0 = no growth, -100 = all killed)
The test system of one test is DU-145 prostate. The conditions noted are these: 10 µM unless noted.
The test system of the next test is K-562 leukemia. The following applies: 10 µM unless noted.
In another test the test system is MALME-3M melanoma. The conditions noted are these: 10 µM unless noted.
Another test concerns MDA-MB-231 breast. The following applies: 10 µM unless noted.
A further test deals with RXF 393 renal. The conditions noted are these: 10 µM unless noted.
The test system of another test is SF-268 CNS. The following applies: 10 µM unless noted.
The subject of another test is SF-295 CNS. The following applies: 10 µM unless noted.
A further test has as its system SF-539 CNS. The conditions noted are these: 10 µM unless noted.
The subject of a further test is UACC-257 melanoma. The following applies: 10 µM.
Another test concerns M14 melanoma. The following applies: 10 µM unless noted.

The panel holds about 83,000 compounds, 20% with a hit somewhere; the sample as a whole holds those more often.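 Note: values are percent growth. 100 is the growth of untreated cells, values between 100 and 0 indicate rising inhibition; between -100 and 0 indicates cell death.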 Values without a mark were called inactive. Active and inactive are the calls of the source. The calls were made as follows: active = growth percent below 10; inactive = the rest.

In the case of `COc1cc(C2C=C(C)N=C3SC=C(C)N32)cc(OC)c1OC` (stereo not given), the growth with DU-145 prostate was -26.7% (active); with K-562 leukemia, 2.16% (active); with MALME-3M melanoma, -54% (active); in the test with MDA-MB-231 breast it was -23.5% (active); in the test on RXF 393 renal, -89.7% (active); in the test with SF-268 CNS, -16.9% (active). The growth in the test on SF-295 CNS is -1.7% (active); in the test with SF-539 CNS, -40.4% (active); in the test on UACC-257 melanoma, -38.9% (active); with M14 melanoma, -52.5% (active).

For the molecule `CCNC(=O)C1CCCN1C(=O)C(CCCN=C(N)N)NC(=O)C(CC(C)C)NC(=O)C(CC(C)C)NC(=O)C(Cc1ccc(O)cc1)NC(=O)C(CO)NC(=O)C(Cc1c[nH]c2ccccc12)NC(=O)C(Cc1cnc[nH]1)NC(=O)C1CCC(=O)N1` (stereo not given), the growth is 135% with DU-145 prostate; 73.5% with K-562 leukemia; 122% in the test on MALME-3M melanoma; 112% in the test with MDA-MB-231 breast; 28.4% in the test on RXF 393 renal; 100% in the test with SF-268 CNS. In addition, the growth in the test on SF-295 CNS was 122%; in the test with SF-539 CNS, 96.1%; with UACC-257 melanoma it was 83.8%; in the test with M14 melanoma, 102%.

In the case of `COc1cc(/C=C\c2cc(OC)c(OC)c(OC)c2)cc(N/C=C\C(=O)c2c[nH]c3ccccc23)c1OC`, the growth in the test on DU-145 prostate is 41.7%; in the test on K-562 leukemia, -9.37% (active); in the test on MALME-3M melanoma, -58.2% (active); in the test on MDA-MB-231 breast it was -12% (active); in the test on RXF 393 renal, -35.3% (active); with SF-268 CNS, 72%. In addition, the growth with SF-295 CNS was 55.8%; in the test on SF-539 CNS, -95.2% (active); in the test with UACC-257 melanoma it was 33.4%; with M14 melanoma, 52.9%.

In the case of `O=C(O)Cc1ccc2c(c1)Cc1cccnc1O2`, the growth is 107% with DU-145 prostate; 114% with K-562 leukemia; 98.5% with MALME-3M melanoma; 111% with MDA-MB-231 breast; 91.2% in the test on RXF 393 renal; 103% in the test with SF-268 CNS. Besides, the growth with SF-295 CNS is 108%; in the test on SF-539 CNS, 99.7%; with UACC-257 melanoma, 106%; in the test with M14 melanoma it was 103%.

Regarding `CCN(C(=O)c1cc2ccccc2[nH]1)[C@H]1CCC[C@@H](NCc2ccc(OC)cc2)C1`, the growth in the test with DU-145 prostate is 95.6%; in the test with K-562 leukemia, 76.6%; in the test with MALME-3M melanoma it was 92.3%; in the test on MDA-MB-231 breast, 90.4%; in the test with RXF 393 renal it was 86%; in the test on SF-268 CNS, 89.8%. Also, the growth is 99.2% with SF-295 CNS, 104% in the test on SF-539 CNS, 112% in the test on UACC-257 melanoma and 98.2% in the test on M14 melanoma.

With `O=c1[nH]c2ccccc2cc1-c1nnc(Cc2ccccc2)o1`, the growth with DU-145 prostate was 71.1%; with K-562 leukemia it was 30.8%; with MALME-3M melanoma, 55.8%; in the test with MDA-MB-231 breast it was 79.6%; in the test with RXF 393 renal it was 76.1%; in the test on SF-268 CNS, 78.4%. Further, the growth with SF-295 CNS is 99.7%; in the test with SF-539 CNS, 80.8%; in the test on UACC-257 melanoma it was 80%; in the test with M14 melanoma, 65.8%.

For the molecule `COc1ccc(-c2nc3sccn3c2-c2ccnc(NCCCNS(=O)(=O)c3ccc4ccccc4c3)n2)cc1`, the growth in the test with DU-145 prostate is 62.1%; in the test with K-562 leukemia it was 34.6%; with MALME-3M melanoma, 80.8%; in the test on MDA-MB-231 breast, 53.7%; in the test on RXF 393 renal, 76.9%; in the test with SF-268 CNS it was 63.5%. Further, the growth with SF-295 CNS was 61%; in the test with SF-539 CNS, 71.7%; with UACC-257 melanoma, 82.8%; with M14 melanoma, 56.5%.

With `COC1=CC(c2ccc[nH]2)=N/C1=C\c1[nH]c(C)c(CCCn2cc(CCCCCCCCC[C@@H]3Cc4cc(O)ccc4C4CC[C@]5(C)[C@@H](O)CC[C@H]5C43)nn2)c1C` (stereo not given in full), the growth is 33.3% with DU-145 prostate; 28% with K-562 leukemia; 137% in the test with MALME-3M melanoma; -12.8% (active) with MDA-MB-231 breast; 28.1% in the test on RXF 393 renal; 58.2% with SF-268 CNS. Besides, the growth with SF-295 CNS was 65.2%; in the test with SF-539 CNS it was 59.1%; with UACC-257 melanoma it was 98.5%; in the test on M14 melanoma, 74%.

As for `CC[C@]1(O)C[C@@H]2CN(Cc3c([nH]c4ccccc34)[C@@](C(=O)OC)(c3cc4c(cc3OC)N(C)[C@H]3[C@@](O)(C(=O)OC)[C@H](OC(C)=O)[C@]5(CC)[C@@H]6C[C@@H]6CN6CC[C@]43[C@@H]65)C2)C1`, the growth in the test with DU-145 prostate is 7.39% (active); in the test with K-562 leukemia it was 11.8%; in the test with MALME-3M melanoma, 38%; in the test with MDA-MB-231 breast it was 0.275% (active); in the test with RXF 393 renal, 15.2%; in the test on SF-268 CNS, 28.1%. Further, the growth in the test with SF-295 CNS was -13.9% (active); with SF-539 CNS, -0.324% (active); in the test on UACC-257 melanoma, 71.7%; in the test on M14 melanoma, -23.2% (active).

Consider `COC1=CC(c2ccc[nH]2)=N/C1=C\c1[nH]c(C)c(C(=O)CCC(=O)Oc2ccc3c(c2)CCC2C3CC[C@]3(C)[C@@H](O)CC[C@@H]23)c1C` (stereo not given in full), for which the growth in the test with DU-145 prostate is 0.722% (active); in the test on K-562 leukemia, -18% (active); with MALME-3M melanoma it was 9.7% (active); in the test with MDA-MB-231 breast it was -64.2% (active); in the test on RXF 393 renal, -6.4% (active); in the test with SF-268 CNS, 3.8% (active). For the same molecule, the growth was 20.3% with SF-295 CNS, -18.9% (active) in the test on SF-539 CNS, 82.4% in the test on UACC-257 melanoma and -50.8% (active) in the test with M14 melanoma.

`COc1ccc(Cn2c(SC)nc(=O)n(Cc3ccc(Cl)cc3)c2=O)cc1`: the growth is 103% in the test on DU-145 prostate; 92.6% with K-562 leukemia; 95.1% in the test on MALME-3M melanoma; 99.4% with MDA-MB-231 breast; 107% with RXF 393 renal; 94.1% in the test on SF-268 CNS. The growth is 59.7% with SF-295 CNS, 106% in the test with SF-539 CNS, 102% in the test on UACC-257 melanoma and 98.6% in the test on M14 melanoma.

With `O=C1Nc2ccc(Br)cc2C1=N/C=c1\[nH]c(=O)/c(=C/c2ccc(Cl)cc2)s1`, the growth is 102% in the test on DU-145 prostate; 81% in the test with K-562 leukemia; 93.6% in the test with MALME-3M melanoma; 88.6% in the test on MDA-MB-231 breast; 94.9% in the test with RXF 393 renal; 95.2% in the test with SF-268 CNS. Also, the growth is 96.5% with SF-295 CNS, 90.7% in the test on SF-539 CNS, 95.7% in the test on UACC-257 melanoma and 101% with M14 melanoma.

Turning to `COc1cc(OC)c(C(=O)/C=C/c2ccc(C#N)cc2)c(OC)c1`, the growth in the test on DU-145 prostate is 18.3%; with K-562 leukemia, 9.68% (active); in the test on MALME-3M melanoma it was 44.2%; with MDA-MB-231 breast, 22.2%; in the test with RXF 393 renal it was 15.9%; in the test on SF-268 CNS it was 21%. Besides, the growth in the test with SF-295 CNS is 8.32% (active); with SF-539 CNS, 2.95% (active); in the test on UACC-257 melanoma, 30.8%; in the test with M14 melanoma it was 1.79% (active).

These data come from PubChem BioAssay (NCI).
